Test results from PubChem BioAssay (NCI).
The panel holds about 79,000 compounds, 15% with a hit somewhere; the sample as a whole holds those more often. Activity calls are given as the source filed them. Rule as the data show it: active = growth inhibition above about 70%; inactive = the rest.

Assays:
[1] = NCI Yeast Anticancer Drug Screen. Data for the wt1 strain (AID 149);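 also: 0% = growth of vehicle-treated wt1 cultures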; settings: S. cerevisiae wt1 strain (SPY 50644) growth inhibition, stronger effect = higher value
Outline: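 Vehicle-normalised growth inhibition; strain wt1; compound exposure.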

[2] = NCI Yeast Anticancer Drug Screen. Data for the rad50EPP+ strain (AID 151);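 also: 0% = growth of vehicle-treated control cultures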; settings: S. cerevisiae rad50 mutant strain, stronger effect = higher value
Outline: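 rad50EPP+ yeast treated with test compounds. Readout: growth vs vehicle control.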

[3] = NCI Yeast Anticancer Drug Screen. Data for the mgt1 strain (AID 153); settings: S. cerevisiae mgt1 mutant growth inhibition, stronger effect = higher value
Outline: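 Growth inhibition relative to vehicle controls was scored for the mgt1 yeast strain after compound exposure.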

[4] = NCI Yeast Anticancer Drug Screen. Data for the rad50 strain (AID 155);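 also: 0% = growth of vehicle-only cultures of the same strain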; settings: S. cerevisiae rad50 strain growth inhibition, stronger effect = higher value
Outline: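 A DNA repair-deficient yeast mutant serves as the test organism; compound-induced growth inhibition is calculated against vehicle-treated cells.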

[5] = NCI Yeast Anticancer Drug Screen. Data for the mec2-1 strain (AID 157); settings: S. cerevisiae mec2-1 strain, stronger effect = higher value
Outline: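 Growth inhibition is read against vehicle-treated controls after compound exposure of the mec2-1 yeast strain, which is defective in DNA damage repair or cell cycle control.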

[6] = NCI Yeast Anticancer Drug Screen. Data for the rad14 strain (AID 159);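 also: 0% = growth of vehicle-treated control cultures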; settings: S. cerevisiae rad14 strain growth inhibition, stronger effect = higher value
Outline: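 Vehicle-treated cultures served as the baseline for growth inhibition of a DNA repair-mutant yeast strain exposed to each compound.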

[7] = NCI Yeast Anticancer Drug Screen. Data for the sgs1 mgt1 strain (AID 161);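 also: 0% = growth of cultures given vehicle only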; settings: S. cerevisiae sgs1 mgt1 strain, stronger effect = higher value
Outline: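 This yeast growth screen uses a strain with defined DNA-repair lesions; compound-treated growth is compared with vehicle-treated growth.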

[8] = NCI Yeast Anticancer Drug Screen. Data for the CLN2oe strain (AID 163);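 also: 0% = growth of vehicle-only control cultures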; settings: S. cerevisiae CLN2oe strain, stronger effect = higher value
Outline: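 Compound-treated yeast; growth vs vehicle ctrl = % inhibition. Genetically altered strain (cell-cycle control).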

[9] = NCI Yeast Anticancer Drug Screen. Data for the cln2 rad14 strain (AID 165);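 also: 0% = growth equal to vehicle treated cultures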; settings: S. cerevisiae cln2 rad14 strain, stronger effect = higher value
Outline: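 Growth inhibition, relative to vehicle-treated controls, is the read-out. The test organism is a yeast strain with defined genetic alterations, cln2 rad14.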

[10] = NCI Yeast Anticancer Drug Screen. Data for the bub3 strain (AID 167); settings: S. cerevisiae bub3 mutant strain, stronger effect = higher value
Outline: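 Inhibition values come from growth of compound-treated mutant yeast normalised to vehicle-treated controls.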

[11] = NCI Yeast Anticancer Drug Screen. Data for the wt2 strain (AID 169);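 also: 0% = growth of vehicle-treated yeast cultures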; settings: S. cerevisiae wt2 strain growth inhibition, stronger effect = higher value
Outline: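 Compound exposure of yeast; growth compared with vehicle controls; inhibition reported.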

[12] = NCI Yeast Anticancer Drug Screen. Data for the mlh1 strain (AID 171);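 also: 0% = growth of vehicle-treated control cultures of the same strain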; settings: S. cerevisiae mlh1 strain growth inhibition, stronger effect = higher value
Outline: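 Compounds are applied to a genetically altered yeast strain, and its growth is compared with that of vehicle-treated cultures to give percent inhibition.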

[13] = NCI Yeast Anticancer Drug Screen. Data for the sgs1 strain (AID 173);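 also: 0% = growth of vehicle-only control cultures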; settings: S. cerevisiae sgs1 mutant, stronger effect = higher value
Outline: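 Compounds applied to genetically altered yeast; growth compared with vehicle-treated cultures to give % inhibition.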

[14] = NCI Yeast Anticancer Drug Screen. Data for the mlh1 rad18 strain (AID 175); settings: S. cerevisiae mlh1 rad18 strain growth inhibition, stronger effect = higher value
Outline: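 Cells of a genetically altered yeast strain, deficient in DNA damage repair, were treated with compound. Their growth was then compared with that of vehicle-treated cultures to give inhibition.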

[15] = NCI Yeast Anticancer Drug Screen. Data for the rad18 strain (AID 177); settings: S. cerevisiae rad18 mutant growth inhibition, stronger effect = higher value
Outline: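 Compounds are applied to a repair-deficient yeast strain, and growth is compared with that of vehicle-treated cultures to give percent inhibition.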

[16] = at 5.0 µM (retest, dose inferred, filed as 0.5)
[17] = at 50.0 µM (retest, dose inferred, filed as 5.0)

Measured: growth inhibition

CCOC(=O)c1sc2[n+](c1C)C(=O)/C(=C/c1cc(OC)c(OC)c(OC)c1)S2
inactive: [1]; at 1.2 µM 3% | [1]; at 3.7 µM 2% | [1]; at 11.0 µM 9% | [1]; at 33.0 µM 56% | [2]; at 1.2 µM 2% | [2]; at 3.7 µM 6% | [2]; at 11.0 µM 19% | [2]; at 33.0 µM 45% | [3]; at 1.2 µM 9% | [3]; at 3.7 µM 12% | [3]; at 11.0 µM 54% | [4]; at 1.2 µM 9% | [4]; at 3.7 µM 16% | [4]; [16] 1% | [4]; at 11.0 µM 18% | [4]; at 33.0 µM 68% | [4]; [17] 35% | [4]; at 50.0 µM 41% | [5]; at 1.2 µM 21% | [5]; at 3.7 µM 18% | [5]; [16] 6% | [5]; at 11.0 µM 34% | [5]; [17] 51% | [5]; at 50.0 µM 52.5% | [6]; at 1.2 µM 12% | [6]; at 3.7 µM 3% | [6]; at 11.0 µM 28% | [7]; [16] -4% | [7]; [17] 64% | [8]; at 1.2 µM 11% | [8]; at 3.7 µM 5% | [8]; at 11.0 µM 26% | [9]; [16] 13% | [9]; at 50.0 µM 55.5% | [10]; at 1.2 µM 12% | [10]; at 3.7 µM 7% | [10]; [16] -10% | [10]; at 11.0 µM 21% | [10]; at 33.0 µM 60% | [10]; [17] 12% | [10]; at 50.0 µM 40.9% | [10]; at 100.0 µM 66% | [11]; at 1.2 µM 2% | [11]; at 3.7 µM 3% | [11]; at 11.0 µM 47% | [12]; at 1.2 µM 9% | [12]; at 3.7 µM 9% | [12]; at 11.0 µM 36% | [13]; at 1.2 µM 17% | [13]; at 3.7 µM 23% | [13]; at 11.0 µM 48% | [14]; [16] 6% | [14]; [17] 60% | [14]; at 50.0 µM 25.1% | [15]; at 1.2 µM 19% | [15]; at 3.7 µM 27% | [15]; at 11.0 µM 40%
active: [1]; at 100.0 µM 88% | [2]; at 100.0 µM 76% | [3]; at 33.0 µM 86% | [3]; at 100.0 µM 93% | [4]; at 100.0 µM 87% | [5]; at 33.0 µM 76% | [5]; at 100.0 µM 92% | [6]; at 33.0 µM 77% | [6]; at 100.0 µM 92% | [7]; at 50.0 µM 80.5% | [8]; at 33.0 µM 76% | [8]; at 100.0 µM 83% | [9]; [17] 78% | [11]; at 33.0 µM 85% | [11]; at 100.0 µM 95% | [12]; at 33.0 µM 82% | [12]; at 100.0 µM 93% | [13]; at 33.0 µM 90% | [13]; at 100.0 µM 95% | [15]; at 33.0 µM 75% | [15]; at 100.0 µM 88%

Nc1c([N+](=O)[O-])cc2c3c(cccc13)CC2
inactive: [1]; at 1.2 µM 6% | [1]; at 3.7 µM 12% | [1]; at 11.0 µM 24% | [1]; at 33.0 µM 25% | [1]; at 100.0 µM 24% | [2]; at 1.2 µM 10% | [2]; at 3.7 µM 32% | [2]; at 11.0 µM 63% | [3]; at 1.2 µM 5% | [3]; at 3.7 µM 18% | [3]; at 11.0 µM 31% | [3]; at 33.0 µM 22% | [3]; at 100.0 µM 39% | [4]; at 1.2 µM 28% | [4]; at 3.7 µM 67% | [4]; [16] 3% | [5]; at 1.2 µM 4% | [5]; at 3.7 µM 14% | [5]; [16] 2% | [5]; at 11.0 µM 13% | [5]; at 33.0 µM 25% | [5]; [17] 29% | [5]; at 50.0 µM 27.9% | [5]; at 100.0 µM 29% | [6]; at 1.2 µM 11% | [6]; at 3.7 µM 14% | [6]; at 11.0 µM 30% | [6]; at 33.0 µM 39% | [6]; at 100.0 µM 54% | [7]; [16] 16% | [7]; [17] 54% | [7]; at 50.0 µM 52.5% | [8]; at 1.2 µM 8% | [8]; at 3.7 µM 14% | [8]; at 11.0 µM 17% | [8]; at 33.0 µM 20% | [8]; at 100.0 µM 26% | [9]; [16] -16% | [9]; [17] 20% | [9]; at 50.0 µM 21.5% | [10]; at 1.2 µM -4% | [10]; at 3.7 µM 0% | [10]; [16] -20% | [10]; at 11.0 µM 14% | [10]; at 33.0 µM 10% | [10]; [17] 17% | [10]; at 50.0 µM 21.4% | [10]; at 100.0 µM 11% | [11]; at 1.2 µM 3% | [11]; at 3.7 µM 10% | [11]; at 11.0 µM 18% | [11]; at 33.0 µM 25% | [11]; at 100.0 µM 55% | [12]; at 1.2 µM 5% | [12]; at 3.7 µM 14% | [12]; at 11.0 µM 20% | [12]; at 33.0 µM 28% | [12]; at 100.0 µM 53% | [13]; at 1.2 µM 8% | [13]; at 3.7 µM 20% | [13]; at 11.0 µM 33% | [13]; at 33.0 µM 45% | [13]; at 100.0 µM 65% | [14]; [16] 12% | [14]; [17] 65% | [15]; at 1.2 µM 24%
active: [2]; at 33.0 µM 74% | [2]; at 100.0 µM 71% | [4]; at 11.0 µM 79% | [4]; at 33.0 µM 77% | [4]; [17] 81% | [4]; at 50.0 µM 87.2% | [4]; at 100.0 µM 83% | [14]; at 50.0 µM 77.9% | [15]; at 3.7 µM 71% | [15]; at 11.0 µM 86% | [15]; at 33.0 µM 83% | [15]; at 100.0 µM 86%

c1ccc(N/N=C2\CC(c3ccccc3)Oc3ccccc32)cc1 (stereo unspecified)
inactive: [1]; at 1.2 µM -1% | [1]; at 3.7 µM 0% | [1]; at 11.0 µM -3% | [1]; at 33.0 µM -2% | [1]; at 100.0 µM -2% | [2]; at 1.2 µM 19% | [2]; at 3.7 µM 33% | [2]; at 11.0 µM 47% | [2]; at 33.0 µM 64% | [2]; at 100.0 µM 50% | [3]; at 1.2 µM -3% | [3]; at 3.7 µM -1% | [3]; at 11.0 µM 6% | [3]; at 33.0 µM 11% | [3]; at 100.0 µM 22% | [4]; at 1.2 µM 4% | [4]; at 3.7 µM 11% | [4]; [16] 5% | [4]; at 11.0 µM 1% | [4]; at 33.0 µM 32% | [4]; [17] 8% | [4]; at 100.0 µM 28% | [5]; at 1.2 µM 1% | [5]; at 3.7 µM 4% | [5]; [16] -2% | [5]; at 11.0 µM 9% | [5]; at 33.0 µM 14% | [5]; [17] 23% | [5]; at 50.0 µM 31.4%
active: [4]; at 50.0 µM 71.2%
